# Paper PMC4151992
# Tests used:
# Assay in all cases: cross-link between two proteins
# [1] = molecular target: Small ribosomal subunit protein eS1A (UniProt P33442)
# [2] = molecular target: Small ribosomal subunit protein eS4A (UniProt P0CX35)
# [3] = molecular target: Small ribosomal subunit protein eS6A (UniProt P0CX37)
# [4] = molecular target: Small ribosomal subunit protein eS7A (UniProt P26786)
# Chain of Small ribosomal subunit protein eS7A (P26786 whole entry): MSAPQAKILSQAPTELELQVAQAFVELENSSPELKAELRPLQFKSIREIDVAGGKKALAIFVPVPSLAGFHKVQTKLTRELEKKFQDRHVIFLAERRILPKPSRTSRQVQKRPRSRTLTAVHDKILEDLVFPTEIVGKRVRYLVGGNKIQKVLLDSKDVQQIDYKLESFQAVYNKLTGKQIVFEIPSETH
# Chain of Small ribosomal subunit protein eS1A (P33442 whole entry): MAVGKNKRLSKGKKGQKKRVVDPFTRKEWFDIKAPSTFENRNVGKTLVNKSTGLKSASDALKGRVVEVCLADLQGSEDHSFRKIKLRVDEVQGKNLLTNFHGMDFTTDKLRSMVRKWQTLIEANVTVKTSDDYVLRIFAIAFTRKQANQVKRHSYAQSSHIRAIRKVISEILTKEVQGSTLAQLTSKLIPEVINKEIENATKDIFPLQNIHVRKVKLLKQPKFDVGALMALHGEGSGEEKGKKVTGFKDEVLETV
# Chain of Small ribosomal subunit protein uS8A, P0C0W1 (P0C0W1 whole entry): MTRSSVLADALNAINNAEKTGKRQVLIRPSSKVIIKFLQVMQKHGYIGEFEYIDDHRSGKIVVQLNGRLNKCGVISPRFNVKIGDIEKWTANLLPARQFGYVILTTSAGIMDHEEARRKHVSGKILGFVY
# Chain of Small ribosomal subunit protein eS4A (P0CX35 whole entry): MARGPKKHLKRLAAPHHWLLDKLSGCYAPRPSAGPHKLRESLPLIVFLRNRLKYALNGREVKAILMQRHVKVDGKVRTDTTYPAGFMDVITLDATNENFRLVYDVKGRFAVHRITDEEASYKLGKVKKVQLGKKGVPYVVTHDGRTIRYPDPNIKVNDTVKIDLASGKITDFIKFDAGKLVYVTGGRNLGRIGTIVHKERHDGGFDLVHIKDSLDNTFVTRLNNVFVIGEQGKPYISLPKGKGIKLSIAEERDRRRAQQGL
# Chain of Small ribosomal subunit protein eS6A (P0CX37 whole entry): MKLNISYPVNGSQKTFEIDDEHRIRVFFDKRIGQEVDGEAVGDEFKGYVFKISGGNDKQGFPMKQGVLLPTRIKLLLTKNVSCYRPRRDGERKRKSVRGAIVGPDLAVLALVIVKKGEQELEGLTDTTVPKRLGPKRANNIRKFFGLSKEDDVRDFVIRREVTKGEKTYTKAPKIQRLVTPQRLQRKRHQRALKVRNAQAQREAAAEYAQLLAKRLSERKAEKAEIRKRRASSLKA
substance,measurement,setting,value
"Small ribosomal subunit protein uS11A, P06367",listed as a hit,[1],yes
"Small ribosomal subunit protein eS24A, P0CX31",listed as a hit,[2],yes
"Small ribosomal subunit protein eS4A, P0CX35",listed as a hit,[3],yes
"Small ribosomal subunit protein uS8A, P0C0W1",listed as a hit,[4],yes
